Among all 5,500 compounds or so, about 2,000 (36%) were called active. Not shown: some 18% with an inconclusive outcome. Cut-off read from the data, not from the text of the source: active = normalized growth mostly below about 0.91 (no sharp cut-off); inconclusive = no clear call, values can overlap the other calls; inactive = mostly above about 0.92. Some of the results follow.
Test: chemical genetic growth profiling, strain panel (AID 1159580);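 note: tested at 20 µM; growth read once vehicle control cultures reached saturation at 30 °C; 1 = growth at the plate median or of vehicle wells; lower values mean less growth of the strain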
Settings: S. cerevisiae deletion strains, growth OD

Measured: normalized growth

COc1ccc(-c2coc3cc(OC)cc(OC)c3c2=O)cc1
inactive: locus YAL021C, strain ccr4, active compounds read low 1 | locus YAL026C, strain drs2, active compounds read low 0.985 | locus YAL030W, strain snc1, active compounds read low 0.987 | locus YBL061C, strain skt5, active compounds read low 0.972 | locus YBR009C, strain hhf1, active compounds read low 0.988 | locus YBR023C, strain chs3, active compounds read low 0.97 | locus YBR171W, strain sec66, active compounds read low 0.994 | locus YBR231C, strain swc5, active compounds read low 0.989 | locus YBR279W, strain paf1, active compounds read low 0.993 | locus YCL011C, strain gbp2, active compounds read low 0.979 | locus YCL016C, strain dcc1, active compounds read low 0.997 | locus YCL061C, strain MRC1, active compounds read low 0.989 | locus YCL069W, strain vba3, active compounds read low 0.996 | locus YCR088W, strain abp1, active compounds read low 0.991 | locus YDL005C, strain med2, active compounds read low 1 | locus YDL040C, strain nat1, active compounds read low 0.987 | locus YDR001C, strain nth1, active compounds read low 0.984 | locus YDR069C, strain doa4, active compounds read low 1 | locus YDR137W, strain rgp1, active compounds read low 0.974 | locus YDR159W, strain sac3, active compounds read low 0.987 | locus YDR195W, strain ref2 1.04 | locus YDR297W, strain sur2, active compounds read low 0.983 | locus YDR334W, strain swr1, active compounds read low 1 | locus YDR335W, strain msn5, active compounds read low 0.997 | locus YDR392W, strain spt3, active compounds read low 0.843 | locus YEL003W, strain gim4, active compounds read low 0.987 | locus YEL037C, strain rad23, active compounds read low 0.988 | locus YEL061C, strain CIN8 (second series), active compounds read low 0.99 | locus YER015W, strain faa2, active compounds read low 0.99 | locus YER016W, strain bim1, active compounds read low 0.99 | locus YER111C, strain swi4, active compounds read low 0.991 | locus YER155C, strain BEM2 (second series), active compounds read low 0.946 | locus YFR010W, strain ubp6, active compounds read low 1 | locus YGL167C, strain pmr1, active compounds read low 0.982 | locus YGL173C, strain kem1, active compounds read low 0.98 | locus YGL227W, strain vid30, active compounds read low 0.992 | locus YGL240W, strain doc1, active compounds read low 0.982 | locus YGL253W, strain hxk2, active compounds read low 0.995 | locus YHR013C, strain ard1, active compounds read low 0.96 | locus YHR027C, strain rpn1, active compounds read low 0.994 | locus YHR142W, strain chs7, active compounds read low 0.93 | locus YJL092W, strain hpr5, active compounds read low 0.991 | locus YJL095W, strain BCK1 (second series), active compounds read low 1.01 | locus YJL115W, strain asf1, active compounds read low 0.996 | locus YJL129C, strain trk1, active compounds read low 0.969 | locus YJL154C, strain vps35, active compounds read low 0.998 | locus YJL164C, strain tpk1, active compounds read low 0.981 | locus YJL166W, strain qcr8, active compounds read low 0.986 | locus YJL187C, strain SWE1, active compounds read low 0.988 | locus YKL160W, strain elf1, active compounds read low 0.986 | locus YKR026C, strain gcn3, active compounds read low 0.988 | locus YKR091W, strain srl3, active compounds read low 0.989 | locus YLL001W, strain dnm1, active compounds read low 0.976 | locus YLL026W, active compounds read low 0.987 | locus YLL041C, strain sdh2, active compounds read low 0.991 | locus YLR027C, strain aat2, active compounds read low 0.998 | locus YLR221C, strain rsa3, active compounds read low 0.978 | locus YLR258W, strain gsy2, active compounds read low 0.987 | locus YLR262C, strain YPT6 (second series), active compounds read low 0.968 | locus YLR320W, strain mms22, active compounds read low 0.971 | locus YLR342W, strain FKS1, active compounds read low 0.994 | locus YLR357W, strain rsc2, active compounds read low 0.988 | locus YLR370C, strain arc18, active compounds read low 0.992 | locus YLR384C, strain iki3, active compounds read low 0.987 | locus YML120C, strain ndi1, active compounds read low 0.989 | locus YMR058W, strain fet3, active compounds read low 0.987 | locus YMR125W, strain sto1, active compounds read low 1.01 | locus YMR129W, active compounds read low 0.987 | locus YMR205C, strain PFK2, active compounds read low 0.959 | locus YMR231W, strain pep5, active compounds read low 0.977 | locus YNL071W, strain lat1, active compounds read low 0.988 | locus YNL209W, strain ssb2, active compounds read low 0.995 | locus YNL248C, strain rpa49, active compounds read low 0.999 | locus YNL322C, strain KRE1 (second series), active compounds read low 0.994 | locus YNR049C, strain mso1, active compounds read low 1 | locus YOR001W, strain rrp6, active compounds read low 1.01 | locus YOR070C, strain gyp1, active compounds read low 1.01 | locus YOR080W, strain dia2, active compounds read low 1 | locus YOR083W, strain WHI5, active compounds read low 0.984 | locus YOR106W, strain vam3, active compounds read low 0.974 | locus YOR265W, strain rbl2, active compounds read low 0.984 | locus YOR270C, strain vph1, active compounds read low 0.885 | locus YOR290C, strain snf2, active compounds read low 0.948 | locus YPL051W, strain arl3, active compounds read low 0.972 | locus YPL078C, strain atp4, active compounds read low 0.975 | locus YPL106C, strain sse1, active compounds read low 0.964 | locus YPL240C, strain hsp82, active compounds read low 0.984
